About 2,000 (36%) of roughly 5,500 compounds were called active. Not shown: some 18% with an inconclusive outcome. No stated cut-off is given here; in the data, active means normalized growth mostly below about 0.91 (no sharp cut-off); inconclusive means no clear call, values can overlap the other calls; inactive means mostly above about 0.92. Some of the results follow.
Assay: chemical genetic growth profiling, strain panel (AID 1159580);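 further: tested at 20 µM; growth read once vehicle control cultures reached saturation at 30 °C; 1 = growth at the plate median or of vehicle wells; lower values mean less growth of the strain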
Conditions: growth OD

Measured: normalized growth

O=C(O)CNCP(=O)(O)O
inactive: S. cerevisiae deletion strains, locus YJR075W, strain HOC1, hits give low values 1.01 | S. cerevisiae deletion strains, locus YKL009W, strain mrt4, hits give low values 1.04 | S. cerevisiae deletion strains, locus YKL068W, hits give low values 1.01 | S. cerevisiae deletion strains, locus YKL085W, strain MDH1 (second series), hits give low values 1 | S. cerevisiae deletion strains, locus YKL085W, strain MDH1, hits give low values 1 | S. cerevisiae deletion strains, locus YKL160W, strain elf1, hits give low values 1.02 | S. cerevisiae deletion strains, locus YKL190W, strain CNB1, hits give low values 1.01 | S. cerevisiae deletion strains, locus YKR001C, strain vps1, hits give low values 1.02 | S. cerevisiae deletion strains, locus YKR026C, strain gcn3, hits give low values 1.02 | S. cerevisiae deletion strains, locus YKR091W, strain srl3, hits give low values 1.01 | S. cerevisiae deletion strains, locus YLL001W, strain dnm1, hits give low values 1.02 | S. cerevisiae deletion strains, locus YLL026W, hits give low values 1.01 | S. cerevisiae deletion strains, locus YLL041C, strain sdh2, hits give low values 1.01 | S. cerevisiae deletion strains, locus YLR027C, strain aat2, hits give low values 1.01 | S. cerevisiae deletion strains, locus YLR039C, strain RIC1, hits give low values 1.03 | S. cerevisiae deletion strains, locus YLR058C, strain SHM2, hits give low values 1.01 | S. cerevisiae deletion strains, locus YLR102C, strain apc9, hits give low values 1.01 | S. cerevisiae deletion strains, locus YLR113W, strain HOG1, hits give low values 1.02 | S. cerevisiae deletion strains, locus YLR221C, strain rsa3, hits give low values 1.01 | S. cerevisiae deletion strains, locus YLR258W, strain gsy2, hits give low values 1.02 | S. cerevisiae deletion strains, locus YLR262C, strain YPT6 (second series), hits give low values 1.03 | S. cerevisiae deletion strains, locus YLR262C, strain YPT6, hits give low values 1.03 | S. cerevisiae deletion strains, locus YLR268W, strain sec22, hits give low values 1 | S. cerevisiae deletion strains, locus YLR320W, strain mms22, hits give low values 1.03 | S. cerevisiae deletion strains, locus YLR330W, strain CHS5, hits give low values 1.01 | S. cerevisiae deletion strains, locus YLR342W, strain FKS1 (second series), hits give low values 1.03 | S. cerevisiae deletion strains, locus YLR342W, strain FKS1, hits give low values 1.03 | S. cerevisiae deletion strains, locus YLR357W, strain rsc2, hits give low values 1.03 | S. cerevisiae deletion strains, locus YLR370C, strain arc18, hits give low values 1 | S. cerevisiae deletion strains, locus YLR371W, strain rom2, hits give low values 1.01 | S. cerevisiae deletion strains, locus YLR384C, strain iki3, hits give low values 0.993 | S. cerevisiae deletion strains, locus YLR418C, strain cdc73, hits give low values 1.02 | S. cerevisiae deletion strains, locus YML016C, strain PPZ1, hits give low values 1 | S. cerevisiae deletion strains, locus YML032C, strain rad52, hits give low values 1.01 | S. cerevisiae deletion strains, locus YML120C, strain ndi1, hits give low values 1.02 | S. cerevisiae deletion strains, locus YML124C, strain tub3, hits give low values 1.01 | S. cerevisiae deletion strains, locus YMR058W, strain fet3, hits give low values 1.02 | S. cerevisiae deletion strains, locus YMR078C, strain ctf18, hits give low values 1.01 | S. cerevisiae deletion strains, locus YMR125W, strain sto1, hits give low values 1.02 | S. cerevisiae deletion strains, locus YMR129W, hits give low values 1.01 | S. cerevisiae deletion strains, locus YMR205C, strain PFK2, hits give low values 1.05 | S. cerevisiae deletion strains, locus YMR223W, strain ubp8, hits give low values 1.01 | S. cerevisiae deletion strains, locus YMR231W, strain pep5, hits give low values 1 | S. cerevisiae deletion strains, locus YMR263W, strain SAP30, hits give low values 1.01 | S. cerevisiae deletion strains, locus YMR307W, strain GAS1, hits give low values 0.975 | S. cerevisiae deletion strains, locus YNL067W, strain RPL9B, hits give low values 1.02 | S. cerevisiae deletion strains, locus YNL071W, strain lat1, hits give low values 1.02 | S. cerevisiae deletion strains, locus YNL128W, strain TEP1, hits give low values 1 | S. cerevisiae deletion strains, locus YNL153C, strain GIM3, hits give low values 1 | S. cerevisiae deletion strains, locus YNL183C, strain NPR1, hits give low values 0.917 | S. cerevisiae deletion strains, locus YNL209W, strain ssb2, hits give low values 1.03 | S. cerevisiae deletion strains, locus YNL233W, strain BNI4, hits give low values 1.02 | S. cerevisiae deletion strains, locus YNL248C, strain rpa49, hits give low values 1.01 | S. cerevisiae deletion strains, locus YNL250W, strain rad50, hits give low values 1 | S. cerevisiae deletion strains, locus YNL271C, strain bni1, hits give low values 1.01 | S. cerevisiae deletion strains, locus YNL298W, strain CLA4, hits give low values 1.02 | S. cerevisiae deletion strains, locus YNL307C, strain MCK1, hits give low values 1.02 | S. cerevisiae deletion strains, locus YNL322C, strain KRE1 (second series), hits give low values 1.02 | S. cerevisiae deletion strains, locus YNL322C, strain KRE1, hits give low values 1 | S. cerevisiae deletion strains, locus YNR049C, strain mso1, hits give low values 1.02 | S. cerevisiae deletion strains, locus YNR052C, strain pop2, hits give low values 1.01 | S. cerevisiae deletion strains, locus YOL006C, strain TOP1, hits give low values 1.05 | S. cerevisiae deletion strains, locus YOL012C, strain htz1 0.788 | S. cerevisiae deletion strains, locus YOL147C, strain pex11, hits give low values 1.01 | S. cerevisiae deletion strains, locus YOR001W, strain rrp6, hits give low values 1.01 | S. cerevisiae deletion strains, locus YOR061W, strain CKA2, hits give low values 1 | S. cerevisiae deletion strains, locus YOR069W, strain VPS5, hits give low values 1.01 | S. cerevisiae deletion strains, locus YOR070C, strain gyp1, hits give low values 1.02 | S. cerevisiae deletion strains, locus YOR080W, strain dia2, hits give low values 1.01 | S. cerevisiae deletion strains, locus YOR083W, strain WHI5, hits give low values 1.01 | S. cerevisiae deletion strains, locus YOR106W, strain vam3, hits give low values 1.02 | S. cerevisiae deletion strains, locus YOR136W, strain idh2, hits give low values 1.02 | S. cerevisiae deletion strains, locus YOR144C, strain elg1, hits give low values 1.02 | S. cerevisiae deletion strains, locus YOR184W, strain ser1, hits give low values 1.02 | S. cerevisiae deletion strains, locus YOR231W, strain MKK1, hits give low values 0.977 | S. cerevisiae deletion strains, locus YOR265W, strain rbl2, hits give low values 1.01 | S. cerevisiae deletion strains, locus YOR270C, strain vph1, hits give low values 1.03 | S. cerevisiae deletion strains, locus YOR290C, strain snf2, hits give low values 1.02 | S. cerevisiae deletion strains, locus YOR316C, strain cot1, hits give low values 1.01 | S. cerevisiae deletion strains, locus YPL051W, strain arl3, hits give low values 1.02 | S. cerevisiae deletion strains, locus YPL055C, strain LGE1, hits give low values 0.987 | S. cerevisiae deletion strains, locus YPL078C, strain atp4, hits give low values 1.02 | S. cerevisiae deletion strains, locus YPL106C, strain sse1, hits give low values 1.02 | S. cerevisiae deletion strains, locus YPL240C, strain hsp82, hits give low values 1.02 | S. cerevisiae deletion strains, locus YPL241C, strain CIN2, hits give low values 0.999 | S. cerevisiae deletion strains, locus YPL256C, strain CLN2, hits give low values 0.962 | S. cerevisiae deletion strains, locus YPR119W, strain clb2, hits give low values 1.01 | S. cerevisiae deletion strains, locus YPR141C, strain kar3, hits give low values 1.02 | S. cerevisiae deletion strains, locus YPR163C, strain tif3, hits give low values 1.01 | S. cerevisiae deletion strains, locus YPR167C, strain met16, hits give low values 1.02 | S. cerevisiae deletion strains, strain wtn01, hits give low values 1.01 | S. cerevisiae strains, strain wild type, hits give low values 0.997
